This is an account of results in PubChem BioAssay (NCATS).

“And” between values parts separate entries of the source, which are not always exact repeats. Equal entries are not always repeated. Inconclusive results are not listed. Some structures have more than one record in an assay (separate samples or runs), and their calls can disagree. The source made the active and inactive calls. The call rests on the fitted dose curve; in most records, active means well fitted inhibition curve with a large enough effect; inconclusive means small, poorly fitted or top-dose-only effect; inactive means no such curve, though single readings can be large or run the other way.
On the % scale 0 is the no-effect control and ±100 the full control effect; potency means the concentration at half of the fitted maximal effect.

Cytochrome P450 2C19 (Homo sapiens), sequence (P33261 whole entry, looked up): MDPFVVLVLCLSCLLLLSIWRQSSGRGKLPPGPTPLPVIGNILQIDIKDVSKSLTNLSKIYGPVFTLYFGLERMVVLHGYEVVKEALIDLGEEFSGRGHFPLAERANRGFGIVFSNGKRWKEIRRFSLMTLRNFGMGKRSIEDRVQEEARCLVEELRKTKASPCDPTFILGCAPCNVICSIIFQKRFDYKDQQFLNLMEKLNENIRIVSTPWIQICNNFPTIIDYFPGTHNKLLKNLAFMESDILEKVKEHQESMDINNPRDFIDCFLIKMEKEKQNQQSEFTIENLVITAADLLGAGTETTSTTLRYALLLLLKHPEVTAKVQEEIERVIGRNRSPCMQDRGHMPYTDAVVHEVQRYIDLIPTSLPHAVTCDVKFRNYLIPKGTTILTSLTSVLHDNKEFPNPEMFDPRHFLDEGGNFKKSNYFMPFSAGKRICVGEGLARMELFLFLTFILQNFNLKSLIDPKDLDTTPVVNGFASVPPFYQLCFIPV

For the experiment, the target named is Cytochrome P450 2C19 (Homo sapiens) (UniProt P33261). Put plainly: qHTS Assay for Inhibitors and Substrates of Cytochrome P450 2C19 (AID 899). Further: nearly all actives have a fitted effect of over 60% in size. The settings on record: recombinant CYP2C19, luciferin-H EGE luminescence; series mostly up to 57.1 µM; activity, negative = inhibition: at the top concentration. The protocol:
NIH Molecular Libraries Screening Centers Network [MLSCN]
NIH Chemical Genomics Center [NCGC]
The P450 gene superfamily is involved in the metabolism and clearance of xenobiotics. This assay used human CYP2C19 to measure the hydroxylation of ethylene glycol ester of 6' deoxyluciferin (Luciferin-H EGE; […]) to luciferin. The luciferin is then measured by luminescence after the addition of a luciferase detection reagent. Luciferin-H EGE concentration in the assay was equal to its KM for CYP2C19. Inhibitors and some substrates limit the production of luciferin, and decrease measured luminescence.
NCGC Assay Protocol Summary:
Two uL of enzyme and substrate mix (final concentrations: 5nM CYP2C19, 10uM Luciferin-H EGE, 50mM KPO4) were dispensed into a white, solid bottom 1536-well microtiter plate. 23nL of compound was transferred by a pin tool. The plate was incubated at 37C for 10 min. Two uL of an NADPH regeneration solution (Promega supplied reagent) was dispensed and the reaction was allowed to continue for 60 min at 37C. Then the reaction was stopped by reconstituted luciferin detection buffer. After another 20 min of incubation the plate was read on the ViewLux (Perkin Elmer) at 60 sec exposure and 2x2 binning. This protocol was carried out with Promega-Glo reagents and further information can be found at http://www.promega.com/tbs/tb325/tb325.pdf. Data were normalized to the to AC100 inhibition (57uM ketoconazole).
Keywords: P450, CYP2C19, Luciferase, MLSMR, MLSCN, NIH Roadmap, qHTS, NCGC
(In general: In qHTS, concentration-response curves come from the screen itself.)
For the compound `Cc1cccc(C#Cc2ccccc2)n1`, the Potency entry is “inactive and 7.94 µM (active)”.
On to `O=c1c(O)c(-c2ccc(O)cc2O)oc2cc(O)cc(O)c12`, for which the “activity, negative = inhibition” value is -34.9% (inactive).
Still for that read-out and setting: the same measure for `O=C1c2ccccc2-c2n[nH]c3cccc1c23`: -45.8% (inactive).
For `O=C(CCc1ccc(O)cc1)c1c(O)cc(O)cc1O`, the Potency is 3.98 µM (active).
Still for that read-out and setting: the same measure for `O=C(NCCO[N+](=O)[O-])c1cccnc1`: 3.98 µM (active).
`C[C@H](Cc1ccc(O)c(O)c1)[C@@H](C)Cc1ccc(O)c(O)c1`: the Potency was 6.31 µM (active).
For the compound `CC1(C)NC(=O)N(c2ccc([N+](=O)[O-])c(C(F)(F)F)c2)C1=O`, the Potency is 7.94 µM (active) and 126 nM (active) and 251 nM (active).
`CCc1nc(N)nc(N)c1-c1ccc(Cl)cc1`: the result was inactive.
Regarding `CCCc1cc(=O)[nH]c(=S)[nH]1`, the “activity, negative = inhibition” value is 45.2% [at 25.6 µM] (inactive).
In the case of `Cc1nc2n(c(=O)c1CCN1CCC(c3noc4cc(F)ccc34)CC1)CCCC2`, the outcome was inactive.
Same read-out and setting: the same measure for `CC(=O)Nc1ccc(O)cc1`: “inactive”.
As to `O=C(O)c1cccnc1Nc1cccc(C(F)(F)F)c1`, the “activity, negative = inhibition” value is 1.61% (inactive).
With `Oc1ccc(-c2nc(-c3ccc(F)cc3)c(-c3ccncc3)[nH]2)cc1`, the Potency was 0.794 µM (active).
As for `Cc1c(OCC(F)(F)F)ccnc1CS(=O)c1nc2ccccc2[nH]1` (centres undefined), the Potency is 1.26 µM (active).
